HttQ103 aggreg – reduces HttQ103-GFP aggregates in PC12 cells | actives 1.1% (n = 220,000) | Potency, µM (highest dose often 46.1 µM), inactives show top-dose activity change, negative = inhibition, most hits filed as inhibitors | AID 1688 | PC12 HttQ103-GFP aggregates, Acumen cytometry, 40 h; active = well fitted curve in the direction sought with a large enough effect; inconclusive = small, poorly fitted or top-dose-only effect, or another doubt; inactive = no such curve, though single readings can be large; an effect the other way counts as inactive or inconclusive; note: potency is the fitted concentration of half-maximal effect; % is set by controls: 0 for no effect and ±100 for the full control effect; nearly all actives have a fitted effect of over 60% in size
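Aggregates are detected as GFP objects 1–25 µm with signal 6 STDEV over background in lysates of induced PC12 cells. These carry Huntingtin exon 1 with 103 glutamines fused to GFP under an ecdysone promoter; compounds titrated.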
HPGD block – blocks human HPGD enzyme activity. P15428. purified HPGD, NADH fluorescence kinetic, PGE2 substrate. Potency, µM, inactives show top-dose activity change, negative = inhibition, usual class: inhibitors. actives 4.3% (n = 150,000). AID 894; note: potency is the fitted concentration of half-maximal effect; % is set by controls: 0 for no effect and ±100 for the full control effect
Target sequence (P15428 whole entry, looked up): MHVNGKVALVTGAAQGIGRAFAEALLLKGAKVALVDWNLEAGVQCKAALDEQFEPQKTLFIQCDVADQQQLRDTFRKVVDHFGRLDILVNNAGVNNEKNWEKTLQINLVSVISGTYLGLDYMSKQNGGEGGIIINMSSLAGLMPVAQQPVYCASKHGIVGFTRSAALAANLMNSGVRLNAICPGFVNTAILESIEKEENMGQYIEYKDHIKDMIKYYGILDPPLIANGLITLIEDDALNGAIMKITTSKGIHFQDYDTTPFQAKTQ
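NADH formation kinetics: reaction with 30 uM PGE2 and 1 mM NAD+ (final), 20 nM enzyme, Tris-HCl pH 8 with Tween 20, after 15 min compound preincubation at room temperature. Fluorescence change, last versus first of five reads.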
ALDH1A1 block – ALDH1A1 (human) enzyme inhibition. P00352. Purified ALDH1A1, NADH fluorescence, propionaldehyde substrate. Potency, µM (highest dose often 75.3 µM), for inactives: at the highest dose activity, negative = inhibition, usual class: inhibitors. actives 7.3% (n = 220,000);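 note: potency is the fitted concentration of half-maximal effect; plate controls were no enzyme wells and a reference inhibitor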
Target sequence (P00352 whole entry, looked up): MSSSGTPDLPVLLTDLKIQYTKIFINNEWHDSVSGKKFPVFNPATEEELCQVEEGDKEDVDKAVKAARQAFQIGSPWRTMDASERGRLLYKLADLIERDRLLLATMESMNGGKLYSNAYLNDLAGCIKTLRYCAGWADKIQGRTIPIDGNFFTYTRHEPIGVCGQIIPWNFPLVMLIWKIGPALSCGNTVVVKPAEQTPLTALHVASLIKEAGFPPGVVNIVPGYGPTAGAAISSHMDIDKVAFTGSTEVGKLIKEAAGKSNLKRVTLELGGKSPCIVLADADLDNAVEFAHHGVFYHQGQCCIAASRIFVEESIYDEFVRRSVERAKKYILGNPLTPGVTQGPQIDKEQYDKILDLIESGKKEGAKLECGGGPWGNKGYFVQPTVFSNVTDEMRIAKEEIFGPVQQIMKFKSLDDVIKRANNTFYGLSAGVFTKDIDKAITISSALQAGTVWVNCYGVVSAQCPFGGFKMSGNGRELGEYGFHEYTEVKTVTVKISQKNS
HTT cytoprotect – cytoprotection in Huntington HTT-Q103 PC12 cell model; actives 0.14% (n = 230,000); PC12 HTT-Q103 induced, cytoprotection, ATP luminescence, 40 h; Potency, µM (titrated, usually from 56.4 µM), without a hit: cytoprotection (ATP increase), actives largely listed as activators; active = well fitted curve in the direction sought with a large enough effect; inconclusive = small, poorly fitted or top-dose-only effect, or another doubt; inactive = no such curve, though single readings can be large; an effect the other way counts as inactive or inconclusive; note: potency is the fitted concentration of half-maximal effect; % of control where 0% means no effect; nearly all actives have a fitted effect of over 45% in size
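Compounds added alongside 100 nM tebufenozide, which induces toxic Q103 huntingtin exon 1-GFP in stable PC12 cells; surviving cells quantified by luminescent ATP measurement. Medium: phenol red-free DMEM, 5% equine and 5% calf serum.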
RGS12 GoLoco inh – inhibitors of human Gai1-RGS12 GoLoco interaction (red fluorophore) | P63096 | Gai1:RGS12 GoLoco peptide FP, rhodamine, 10 min | actives 0.44% (n = 230,000) | AID 880 | Potency, µM (doses to about 61.6 µM), for inactives: top-dose activity, negative = inhibition, most hits filed as inhibitors; active = well fitted inhibition curve with a large enough effect, not every such curve was filed as active; inactive = no such curve, though single readings can be large or run the other way; note: potency is the fitted concentration of half-maximal effect; % is set by controls: 0 for no effect and ±100 for the full control effect; nearly all actives have a fitted effect of over 30% in size
PNC assembly inh – perinucleolar compartment assembly inhibition | activity change (PNC), negative = inhibition, % at 10 µM | PC3M PTB-GFP, PNC prevalence imaging, 16 h; hits give low values | AID 2417 | actives 3.1% (n = 140,000);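 active = readout at or below -70, meaning at least 70% loss of cells showing the perinucleolar compartment, a nuclear body marking cancer cells; inconclusive = readout between -30 and a set limit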;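 note: plate controls were DMSO wells for no effect and camptothecin positive control wells for full effect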
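PC3M cells stably expressing PTB-GFP, 750–1000 cells/well, treated 16 h at 37 °C with compound (23 nl of library stock), in duplicate. After paraformaldehyde fixation and Hoechst stain, imaged at 20x; PNC prevalence scored by image analysis.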
Numbers without * were called inactive; i = inactive; ? = inconclusive; · = no result given; ! = not active in a repeat; [ ] = another dose, or the depositor's remark. An excerpt weighted towards active compounds, which were near 11% of everything screened. Unless noted, calls come from the whole dose curve; as a rule, active = well fitted inhibition curve with a large enough effect (not every such curve was filed as active); inconclusive = small, poorly fitted or top-dose-only effect, or another doubt; inactive = no such curve, though single readings can be large or run the other way.

SMILES	HttQ103 aggreg	HPGD block	ALDH1A1 block	HTT cytoprotect	RGS12 GoLoco inh	PNC assembly inh
CN(C)CCC(C#N)(c1ccccc1)c1ccccc1	·	-7.8%	-9.0%[13.5 µM]	4.1%[10 µM]	1.3%[14.2 µM]	·
ClCC[N+]12CC[N+](CCCl)(CC1)C2 (tested in a mixture with another compound)	·	1.2%	?	-2.4%[10 µM]	6.3%[14.2 µM]	·
O=c1[nH]c(=O)n(Cc2ccco2)c(O)c1/C=N/N1CCCCC1	-7.8%	-19.1%	?	3.4%[10 µM]	41.0%	?
Cc1ccccc1N1C(=O)NC(=O)/C(=C\c2ccc3c(c2)CCCN3Cc2ccccc2)C1=O	-21.5%	1.78µM*	?	-9.2%[10 µM]	i	6.5
O=C1NC(=O)N(c2cccc(Cl)c2)C(=O)/C1=C\c1ccc(Sc2nc3ccccc3[nH]2)o1	-9.8%	7.94µM*	22.4µM*	4.1%[10 µM]	-42.5%	1.3
COC12C(COC(N)=O)C3=C(C(=O)C(C)=C(N)C3=O)N1CC1C2N1C (centres undefined)	10.4%[9.22 µM]	·	·	-26.9%[10 µM]	4.8%	·
COC(=O)C12CC3=CC(CC3=O)Cc3ccccc3[C@@H]1CNC2=O (some centres undefined)	·	-2.4%	-3.6%	?	2.0%	·
CN[C@@H](CC(C)C)C(=O)N[C@@H]1C(=O)N[C@H](CC(N)=O)C(=O)N[C@@H]2C(=O)N[C@H]3C(=O)N[C@H](C(=O)N[C@H](C(=O)O)c4cc(O)cc(O)c4-c4cc3ccc4O)[C@H](O)c3ccc(c(Cl)c3)Oc3cc2cc(c3O[C@H]2O[C@@H](CO)[C@@H](O)[C@@H](O)[C@@H]2O[C@@H]2C[C@](C)(N)[C@H](O)[C@H](C)O2)Oc2ccc(cc2Cl)[C@@H]1O	19.7%	-6.8%	0.1%[20.9 µM]	-7.8%[40.3 µM]	-5.8%[21.6 µM]	·
Clc1ccc(C(Cl)(Cl)Cl)cc1Cl	·	0.9%	0.4%	-11.2%	-18.8%	·
C[C@H](CN(C)C)C(C#N)(c1ccccc1)c1ccccc1	·	-5.7%	14.5%[13.5 µM]	13.3%[10 µM]	-0.9%[14.2 µM]	·
O=c1c2ccccc2nc(SCC2CCCCO2)n1-c1ccccc1 (centres undefined)	?	-7.7%	17.8µM*	-49.0%[10 µM]	9.3%	5.3
Cc1cc(/C=C2/C(=O)NC(=O)N(c3ccc(Br)cc3)C2=O)c(C)n1C	-0.9%[9.22 µM]	·	5.0%	14.9%[10 µM]	96.8%	·
c1ccc2c(c1)CCCC2	·	-6.7%	-16.0%	19.9%	6.9%	·
CC[C@@]1(O)C(=O)OCc2c1cc1n(c2=O)Cc2cc3c(O)cccc3nc2-1	·	·	?	-152.6%	-12.2%	·
O=C(c1ccc2c(c1)ncn2C1CCCCCC1)N1CCC2(CC1)OCCO2	3.4%	14.1µM*	-12.7%	-0.9%	4.2%	29.8
C=C(Cl)Cl	·	-4.5%	-5.5%	-9.1%	4.4%	·
C=CCn1c(O)c(C(CC)=NC(C)c2ccccc2)c(=O)[nH]c1=O (centres undefined)	-32.8%	-15.4%	?	9.8%	6.0%	-94.4*
O=C(NCc1ccccn1)c1ccccc1Cl	-0.1%	6.31µM*	?	-11.3%	-9.3%	14.5
O=C(CSc1ncnc2c1nnn2-c1ccc(F)cc1)NCC1CCCO1 (centres undefined)	0.0%[9.22 µM]	?	-0.9%	26.2%	1.8%	-15.8
S=C(S)N1CCCC1	·	10µM*	0.794µM*	?	-19.5%	·
O=c1[nH]c(=O)n(Cc2ccco2)c(O)c1C=NC1CC1	-22.4%	-25.0%	14.1µM*	-29.4%[0.074 µM]	0.7%	32.0
CN(C)C1C(=O)C(C(N)=O)=C(O)[C@@]2(O)C(=O)C3=C(O)c4c(O)cccc4[C@](C)(O)C3C(O)C12 (some centres undefined)	·	?	-7.4%	5.6%	-4.2%	·
COc1cccc(OC)c1C1=NCC(=O)Nc2c1oc1ccc(Br)cc21	?	-20.5%	-8.0%	-59.2%[10 µM]	11.7%	-119.3*
CCC[CH2][Sn]([Cl])([Cl])[Cl]	·	-2.8%	?	-2.7%	-3.7%	·
CN1CCC[C@@H]1c1cccnc1.O=C(O)c1ccccc1O.O=C([OH2+])c1ccccc1O.O=C([OH2+])c1ccccc1O.O=C([OH2+])c1ccccc1O.[Mn]	·	?	?	-9.4%[10 µM]	4.7%[14.2 µM]	·
SMILES	HttQ103 aggreg	HPGD block	ALDH1A1 block	HTT cytoprotect	RGS12 GoLoco inh	PNC assembly inh
CCn1c(O)c(C(=O)CC2NCCc3ccccc32)c(=O)n(CC)c1=S (centres undefined)	-4.0%	-13.5%	1.26µM*	-41.7%	30.3%	3.0
c1ccc(-c2ccc(C(c3ccccc3)n3ccnc3)cc2)cc1 (centres undefined)	-9.3%	?	22.4µM*	-62.7%	-12.2%	-28.4
CCOC(=O)c1ccc(N2C(=O)CC(N3CC=C(c4ccc(F)cc4)CC3)C2=O)cc1 (centres undefined)	20.3%	28.2µM*	3.55µM*	-23.9%	74.0%	-20.7
CN1C(=O)C(=Cc2ccccc2OCc2ccc(C(=O)O)cc2)C(=O)N(C)C1=O	1.9%	·	6.0%	-15.9%	-27.7%	·
CN(C)[C@@H]1C(=O)C(C(N)=O)=C(O)[C@@]2(O)C(=O)C3=C(O)c4c(O)cccc4[C@@](C)(O)[C@H]3[C@H](O)[C@@H]12	-11.9%	7.08µM*	28.2µM*!	-11.7%	-33.0%	33.4
COc1ccc2c3c([nH]c2c1)C(C)=NCC3	15.8µM*	?	?	-19.5%	12.6%	38.0
CC(C)[C@@H](Br)C(=O)NCC(=O)O	·	-3.0%	-0.7%[13.5 µM]	6.6%[10 µM]	2.6%[14.2 µM]	·
CN=C=S	·	-2.0%	?	-4.7%	5.0%	·
O=C1NC(=O)C(=Cc2ccc(Oc3ccc([N+](=O)[O-])cc3)cc2)C(=O)N1	-20.1%[9.22 µM]	·	?	-42.7%	8.2%	·
COC(=O)[C@@H]1C[C@H](OC(C)=O)C(=O)[C@H]2[C@@]1(C)CC[C@H]1C(=O)O[C@H](c3ccoc3)C[C@]21C	·	-5.6%	3.3%	-5.0%	-14.3%	·
O=C(CN1CCCCC1)NCC(=O)Nc1ccc(Br)cc1C(=O)c1ccccc1	-0.3%	28.2µM*	9.7%	0.4%	3.1%	52.5
COc1ccc(S(=O)(=O)NC(CC(=O)N2CCc3ccccc32)c2ccco2)cc1 (centres undefined)	0.6%	5.5%	?	11.0%	5.0%	-82.0*
CN1C(=O)/C(=C/c2cccn2-c2ccc3ccccc3c2)C(=O)NC1=S	-3.1%	14.1µM*	?	0.1%	26.4%	5.1
O=C(O)c1cc[c]([Hg][Cl])cc1	·	0.282µM*	5.46µM*	-41.5%[1.9 µM]	1.26µM*	·
c1cc2cc(c1)C[n+]1ccc(c3ccccc31)NCc1ccc(cc1)CNc1cc[n+](c3ccccc13)C2	·	-21.4%	?	-29.4%[1.9 µM]	-1.4%	·
CC/C(=N\Nc1ccccc1)c1c(O)n(C)c(=O)n(C)c1=O	14.3%	-9.1%	?	5.7%[10 µM]	-10.3%	9.8
CC(C)(C)NCC1(CO)SC(N)=NC1=O (centres undefined)	22.4µM*	-12.8%	4.5%	-83.2%	-0.5%	-17.0
